These compounds were tested against Ribosomal protein S6 kinase alpha-5 (Homo sapiens) (UniProt O75582). Settings: at 0.1 µM.
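Also: mean inhibition of MSK1 reported, from a GSK PKIS inhibitor set screen.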

Chain of Ribosomal protein S6 kinase alpha-5 (Homo sapiens) (O75582 whole entry, looked up): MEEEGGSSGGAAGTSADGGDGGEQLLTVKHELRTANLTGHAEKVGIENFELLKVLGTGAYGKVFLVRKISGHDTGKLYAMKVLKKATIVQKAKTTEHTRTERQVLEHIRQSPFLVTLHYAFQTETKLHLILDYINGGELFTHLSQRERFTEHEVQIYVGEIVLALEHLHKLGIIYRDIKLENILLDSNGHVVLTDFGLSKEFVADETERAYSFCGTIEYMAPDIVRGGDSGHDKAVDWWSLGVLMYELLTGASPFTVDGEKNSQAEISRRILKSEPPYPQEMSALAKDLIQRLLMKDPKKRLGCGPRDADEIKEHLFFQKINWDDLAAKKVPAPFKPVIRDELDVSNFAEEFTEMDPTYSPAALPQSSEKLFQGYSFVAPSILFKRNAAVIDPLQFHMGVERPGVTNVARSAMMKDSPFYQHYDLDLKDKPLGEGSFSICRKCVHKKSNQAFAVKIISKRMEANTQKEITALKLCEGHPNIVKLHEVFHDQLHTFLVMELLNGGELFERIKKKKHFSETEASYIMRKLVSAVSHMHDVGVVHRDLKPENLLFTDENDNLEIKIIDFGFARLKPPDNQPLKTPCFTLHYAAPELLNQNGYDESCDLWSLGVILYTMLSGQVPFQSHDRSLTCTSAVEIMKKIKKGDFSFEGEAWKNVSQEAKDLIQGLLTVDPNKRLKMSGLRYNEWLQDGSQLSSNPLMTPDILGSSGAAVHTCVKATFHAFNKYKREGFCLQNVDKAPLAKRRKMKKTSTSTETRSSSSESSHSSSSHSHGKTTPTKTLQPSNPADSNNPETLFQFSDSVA

Row | Compound | inhibition [%]
1 | C[C@@H](Oc1cc(-n2cnc3ccc(OC[C@@H](O)CO)cc32)sc1C(N)=O)c1ccccc1Cl | -1.23
2 | OCc1ccc(-c2nc(-c3ccccn3)c(-c3ccc4c(c3)OCO4)[nH]2)cc1 | 4.12
3 | Cc1ccc(NC(=O)CC2CC2)cc1-c1ccc(C(=O)NCC2CC2)cc1 | 8.94
4 | COc1ccc(-c2nn3ncccc3c2-c2ccnc(Nc3cccc(C(F)(F)F)c3)n2)cc1 | 1.92
5 | Cc1ccc2c(c1)/C(=N/Nc1ccc(S(N)(=O)=O)cc1)C(=O)N2 | 0.95
6 | COc1cc(/C=N/Nc2ncnc3c2cnn3C(C)C)ccc1O | 2.8
7 | NS(=O)(=O)c1ccc(NC=C2C(=O)Nc3ccc4ncsc4c32)cc1 | 11
8 | COc1cc(Nc2nccc(-c3cnn4ncccc34)n2)cc(OC)c1 | 1.61
9 | CCS(=O)(=O)c1ccc(OC)c(Nc2nccc(N(C)c3ccc4c(C)n[nH]c4c3)n2)c1 | 4.1
10 | Cc1ccc(Nc2ccnc(Nc3cccc(C(N)=O)c3)n2)cc1O | 1.2
11 | CS(=O)(=O)Nc1cccc(-c2ccc3c(NC(=O)C4CC4)n[nH]c3c2)c1 | 1.49
12 | NS(=O)(=O)c1ccc(Nc2cc(-c3cccc(O)c3)n[nH]2)cc1 | 5.25
13 | COC(=O)c1cncc(/C=C/c2c(C)cc(O)cc2C)c1 | 3.93
14 | COc1cc2ncnc(Nc3ccc(C)c(O)c3)c2cc1OC | 5.09
15 | COC(=O)Nc1nc2cc(Oc3ccc(NC(=O)Nc4cccc(Br)c4)cc3)ccc2[nH]1 | 2.67
16 | [O-][S+]1CCN(Cc2ccc(-c3ccc4ncnc(Nc5ccc(OCc6ccccc6)c(Cl)c5)c4c3)o2)CC1 | 1.47
17 | COc1cc2ncn(-c3cc(OCc4ccccc4S(C)(=O)=O)c(C#N)s3)c2cc1OC | 8.16
